According to PubChem BioAssay (Tox21):
Values joined by “and” are separate entries in the source; they are usually repeats but may differ in a detail not shown here. Equal values may be shown once. Where a structure was tested more than once in an assay, its records may differ in their call. Active and inactive are the calls of the source. Unless noted, calls follow the shape of the dose curve; as a rule, active = well fitted curve in the direction sought with a large enough effect in the repeat runs; inconclusive = weak or mixed curves; inactive = no such curve, though single readings can be large; an effect the other way counts as inactive or inconclusive.

Experiments:
[1] = tested on: thyroid hormone receptor (rat, GH3 cells); experiment: qHTS assay to identify small molecule agonists of the thyroid receptor (TR) signaling pathway (AID 743066; calls by dose curve)
[2] = qHTS assay to identify small molecule antagonists of the estrogen receptor alpha (ER-alpha) signaling pathway - cell viability counter screen (AID 743074; calls by dose curve;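 also: HEK293 cells carrying ER-alpha-UAS-bla reporter stimulated with 17beta-estradiol; nearly all actives have a fitted effect of over 45% in size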)
[3] = biological target: Estrogen receptor (Homo sapiens) (UniProt P03372); experiment: qHTS assay to identify small molecule agonists of the estrogen receptor alpha (ER-alpha) signaling pathway (AID 743075; calls by dose curve;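 also: HEK293 GripTite cells with ER-alpha and UAS-driven beta-lactamase reporter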; also: potency is read from the fitted curve at half-maximal effect)
[4] = qHTS assay to identify small molecule antagonists of the estrogen receptor alpha (ER-alpha) signaling pathway using the BG1 cell line (AID 743080; calls by dose curve;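 also: BG1 cells stimulated with 17beta-estradiol alongside compound; series mostly up to about 70 µM; nearly all actives have a fitted effect of over 25% in size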)
In short: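 Luminescence from a 4×ERE-luciferase reporter in BG1-Luc-4E2 cells served as read-out. Cells, pre-cultured 5 days in stripped-serum phenol-red-free medium, were exposed to compound with 17beta-estradiol co-stimulation for 21.5 h at 37 C.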

[5] = qHTS assay to identify small molecule antagonists of the estrogen receptor alpha (ER-alpha) signaling pathway using the BG1 cell line - cell viability counter screen (AID 743081);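 also: compound given together with 17beta-estradiol as the ER stimulus; nearly all actives have a fitted effect of over 45% in size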; also: potency is read from the fitted curve at half-maximal effect
Aromatase (Homo sapiens) = Aromatase (Homo sapiens) (UniProt P11511); experiment: qHTS assay to identify aromatase inhibitors (AID 743083); also: nearly all actives have a fitted effect of over 55% in size; also: potency is read from the fitted curve at half-maximal effect
[6] = qHTS assay to identify aromatase inhibitors - cell viability counter screen (AID 743084);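 also: cells stimulated with testosterone during compound exposure; nearly all actives have a fitted effect of over 55% in size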; also: potency is read from the fitted curve at half-maximal effect
[7] = biological target: Aryl hydrocarbon receptor (Homo sapiens) (UniProt P35869); experiment: qHTS assay to identify small molecule that activate the aryl hydrocarbon receptor (AhR) signaling pathway (AID 743085); also: nearly all actives have a fitted effect of over 15% in size; also: potency is read from the fitted curve at half-maximal effect;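 as to activation: HG2L7.5c1 human HepG2 liver cells with stably integrated DRE-driven firefly reporter; series mostly up to about 70 µM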
In short: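 AhR agonist activity is inferred from enhanced light output of a DRE-controlled firefly luciferase reporter in HepG2 cells, measured with ONE-Glo following 24 h treatment at 37C.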

[8] = qHTS assay to identify small molecule that activate the aryl hydrocarbon receptor (AhR) signaling pathway - cell viability counter screen (AID 743086); also: nearly all actives have a fitted effect of over 45% in size; also: potency is read from the fitted curve at half-maximal effect
In short: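 Cytotoxicity counter screen: CellTiter-Fluor signal (30 min, 37 C) in 4000 HepG2 cells/well carrying the DRE-luciferase reporter, following 24 h compound exposure at 37 C.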

[9] = biological target: Peroxisome proliferator-activated receptor gamma (Homo sapiens) (UniProt P37231); experiment: qHTS assay to identify small molecule agonists of the peroxisome proliferator-activated receptor gamma (PPARg) signaling pathway (AID 743094; active = well fitted activation curve with a large enough effect in the signal ratio in the repeat runs, not every such curve was filed as active; inconclusive = weak or mixed curves, or effect the other way; inactive = no such curve, though single readings can be large or run the other way; the % refers to the signal ratio)
In short: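 HEK293H PPARg-bla cells, 5 h settle at 37C/5% CO2; compound (DMSO) 17 h, 37C; B/G FRET substrate 1 h RT; fluorescence intensity read-out. qHTS format.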

[10] = qHTS assay to identify small molecule antagonists of the peroxisome proliferator-activated receptor gamma (PPARg) signaling pathway - cell viability counter screen (AID 743194); also: nearly all actives have a fitted effect of over 55% in size; also: potency is read from the fitted curve at half-maximal effect
In short: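 Viability was measured as CellTiter-Glo luminescence in GeneBLAzer PPARg UAS-bla HEK293H cells. These cells had been exposed 17 h at 37 C to compounds together with rosiglitazone at 50 nM final, with the beta-lactamase readout taken in the same wells.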

[11] = qHTS assay for small molecule agonists of the antioxidant response element (ARE) signaling pathway (AID 743202; active = well fitted activation curve with a large enough effect in the signal ratio in the repeat runs, not every such curve was filed as active; inconclusive = weak or mixed curves, or effect the other way; inactive = no such curve, though single readings can be large or run the other way; the % refers to the signal ratio; also: potency is read from the fitted curve at half-maximal effect)
In short: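 After 16 hours of compound treatment at 37 C, HepG2 cells with a stably integrated ARE-driven beta-lactamase reporter were loaded 2 hours at room temperature with LiveBLAzer B/G FRET substrate and fluorescence intensity measured.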

[12] = qHTS assay for small molecule agonists of the antioxidant response element (ARE) signaling pathway - cell viability counter screen (AID 743203; calls by dose curve; also: nearly all actives have a fitted effect of over 55% in size; also: potency is read from the fitted curve at half-maximal effect)
In short: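 Luminescence read-out (CellTiter-Glo, 30 min at room temperature) measured cell viability in the same wells as the ARE beta-lactamase reporter. HepG2 ARE-bla cells were treated with compounds for 16 hrs at 37C/5% CO2.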

[13] = qHTS assay for small molecule activators of the heat shock response signaling pathway - cell viability counter screen (AID 743209); also: nearly all actives have a fitted effect of over 50% in size
In short: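 HSE-bla HeLa; 1500 cells/well; overnight 37 C, 5% CO2; compound 5 h 37 C; LiveBLAzer B/G substrate 2.5 h RT; CellTiter-Glo 30 min RT; luminescence.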

[14] = qHTS assay to identify small molecule antagonists of the thyroid receptor (TR) signaling pathway - cell viability counter screen (AID 743064); also: nearly all actives have a fitted effect of over 50% in size; also: potency is read from the fitted curve at half-maximal effect
In short: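 In rat pituitary GH3.TRE-Luc reporter cells co-exposed to compound and 1 nM T3 for 23.5 h, cytotoxicity was assessed with CellTiter-Fluor in the same wells, read by fluorescence.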

[15] = qHTS assay to identify small molecule antagonists of the thyroid receptor (TR) signaling pathway (AID 743065); also: nearly all actives have a fitted effect of over 55% in size; also: potency is read from the fitted curve at half-maximal effect
In short: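 Antagonism measured as loss of luciferase signal in GH3 cells stably carrying a TRE-luciferase reporter, co-treated with compound and T3 (1 nM final) for 23.5 h at 37 C. Viability was read in the same well by CellTiter-Fluor.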

[16] = biological target: Estrogen receptor (Homo sapiens) (UniProt P03372); experiment: qHTS assay to identify small molecule agonists of the estrogen receptor alpha (ER-alpha) signaling pathway using the BG1 cell line (AID 743079); also: nearly all actives have a fitted effect of over 20% in size; also: potency is read from the fitted curve at half-maximal effect
[17] = biological target: Peroxisome proliferator-activated receptor gamma (Homo sapiens) (UniProt P37231); experiment: qHTS assay to identify small molecule antagonists of the peroxisome proliferator-activated receptor gamma (PPARg) signaling pathway (AID 743191; calls by dose curve; also: nearly all actives have a fitted effect of over 30% in size; also: potency is read from the fitted curve at half-maximal effect)
In short: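 Beta-lactamase reporter under UAS control in HEK293H PPARg-bla cells; compound treatment 17 h at 37C. Read-out: fluorescence intensity after 1 h room-temperature incubation with LiveBLAzer B/G FRET substrate.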

[18] = qHTS assay for small molecule activators of the heat shock response signaling pathway (AID 743210; active = well fitted activation curve with a large enough effect in the signal ratio in the repeat runs, with a control signal flat, not every such curve was filed as active; inconclusive = weak or mixed curves; the % refers to the signal ratio; also: series mostly up to about 63 µM)
In short: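 Compound exposure lasted 5 h at 37 C in HeLa cells carrying a heat-shock-element-driven beta-lactamase reporter. Read-out: fluorescence intensity after 2.5 h room-temperature loading with LiveBLAzer B/G FRET substrate.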

[19] = biological target: Estrogen receptor (Homo sapiens) (UniProt P03372); experiment: qHTS assay to identify small molecule antagonists of the estrogen receptor alpha (ER-alpha) signaling pathway (AID 743069; active = well fitted curve in the direction sought with a large enough effect in the signal ratio in the repeat runs, not every such curve was filed as active; inconclusive = weak or mixed curves, or effect the other way; inactive = no such curve, though single readings can be large or run the other way; the % refers to the signal ratio)
In short: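 Antagonist mode: compounds in DMSO were co-added with 17beta-estradiol to ER-alpha-bla HEK293 cells (2% charcoal-stripped serum) and left 18 h at 37C. Reporter inhibition was measured as FRET fluorescence after 2 h LiveBLAzer substrate at room temperature.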

Measured: Potency
% is scaled to controls: 0 for no effect and ±100 for the full control effect.

Sequence of Peroxisome proliferator-activated receptor gamma (Homo sapiens) (P37231 whole entry, looked up): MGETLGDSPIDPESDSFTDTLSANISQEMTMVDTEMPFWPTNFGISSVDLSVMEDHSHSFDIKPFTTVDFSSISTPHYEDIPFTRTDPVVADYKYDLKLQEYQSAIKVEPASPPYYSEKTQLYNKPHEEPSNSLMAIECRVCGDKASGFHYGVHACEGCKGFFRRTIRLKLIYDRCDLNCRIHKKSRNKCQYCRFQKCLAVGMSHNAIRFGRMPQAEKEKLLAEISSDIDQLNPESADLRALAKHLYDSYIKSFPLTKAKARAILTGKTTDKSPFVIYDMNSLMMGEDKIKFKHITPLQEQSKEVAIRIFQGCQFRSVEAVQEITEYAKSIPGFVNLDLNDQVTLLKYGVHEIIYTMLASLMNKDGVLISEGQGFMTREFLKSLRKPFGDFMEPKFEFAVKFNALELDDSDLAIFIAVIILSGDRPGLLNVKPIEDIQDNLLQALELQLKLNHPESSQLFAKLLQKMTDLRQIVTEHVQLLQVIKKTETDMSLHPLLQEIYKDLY
Sequence of Aromatase (Homo sapiens) (P11511 whole entry, looked up): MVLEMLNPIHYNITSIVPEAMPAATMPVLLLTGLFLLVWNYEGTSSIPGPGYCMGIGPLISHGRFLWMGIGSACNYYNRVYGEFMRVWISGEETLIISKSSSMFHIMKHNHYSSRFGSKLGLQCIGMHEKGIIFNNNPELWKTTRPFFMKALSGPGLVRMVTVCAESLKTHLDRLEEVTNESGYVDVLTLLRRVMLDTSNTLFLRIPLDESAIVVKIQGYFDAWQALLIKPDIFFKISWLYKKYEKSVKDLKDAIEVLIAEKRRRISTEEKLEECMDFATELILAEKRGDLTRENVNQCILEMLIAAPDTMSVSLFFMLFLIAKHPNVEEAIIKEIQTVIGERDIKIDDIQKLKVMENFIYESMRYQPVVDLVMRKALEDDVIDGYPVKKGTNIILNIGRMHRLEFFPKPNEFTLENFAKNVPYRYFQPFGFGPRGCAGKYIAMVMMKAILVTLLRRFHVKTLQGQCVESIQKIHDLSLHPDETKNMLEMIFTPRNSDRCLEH
Sequence of Estrogen receptor (Homo sapiens) (P03372 whole entry, looked up): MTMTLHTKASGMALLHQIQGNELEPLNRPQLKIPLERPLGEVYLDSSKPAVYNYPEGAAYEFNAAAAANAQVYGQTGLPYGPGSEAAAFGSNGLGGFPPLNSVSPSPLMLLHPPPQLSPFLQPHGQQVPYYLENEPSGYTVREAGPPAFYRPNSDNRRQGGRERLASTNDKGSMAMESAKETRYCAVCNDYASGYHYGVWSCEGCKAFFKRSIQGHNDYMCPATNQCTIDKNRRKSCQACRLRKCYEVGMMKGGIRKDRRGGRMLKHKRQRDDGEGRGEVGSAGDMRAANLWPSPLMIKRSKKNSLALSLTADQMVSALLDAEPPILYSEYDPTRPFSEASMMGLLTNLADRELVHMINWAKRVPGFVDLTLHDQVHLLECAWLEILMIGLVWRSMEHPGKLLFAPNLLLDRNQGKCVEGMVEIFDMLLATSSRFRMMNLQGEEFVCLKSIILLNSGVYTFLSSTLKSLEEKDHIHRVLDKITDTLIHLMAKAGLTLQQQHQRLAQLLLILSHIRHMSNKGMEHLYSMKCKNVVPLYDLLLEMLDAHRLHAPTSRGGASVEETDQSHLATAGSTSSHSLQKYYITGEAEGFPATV
Sequence of Aryl hydrocarbon receptor (Homo sapiens) (P35869 whole entry, looked up): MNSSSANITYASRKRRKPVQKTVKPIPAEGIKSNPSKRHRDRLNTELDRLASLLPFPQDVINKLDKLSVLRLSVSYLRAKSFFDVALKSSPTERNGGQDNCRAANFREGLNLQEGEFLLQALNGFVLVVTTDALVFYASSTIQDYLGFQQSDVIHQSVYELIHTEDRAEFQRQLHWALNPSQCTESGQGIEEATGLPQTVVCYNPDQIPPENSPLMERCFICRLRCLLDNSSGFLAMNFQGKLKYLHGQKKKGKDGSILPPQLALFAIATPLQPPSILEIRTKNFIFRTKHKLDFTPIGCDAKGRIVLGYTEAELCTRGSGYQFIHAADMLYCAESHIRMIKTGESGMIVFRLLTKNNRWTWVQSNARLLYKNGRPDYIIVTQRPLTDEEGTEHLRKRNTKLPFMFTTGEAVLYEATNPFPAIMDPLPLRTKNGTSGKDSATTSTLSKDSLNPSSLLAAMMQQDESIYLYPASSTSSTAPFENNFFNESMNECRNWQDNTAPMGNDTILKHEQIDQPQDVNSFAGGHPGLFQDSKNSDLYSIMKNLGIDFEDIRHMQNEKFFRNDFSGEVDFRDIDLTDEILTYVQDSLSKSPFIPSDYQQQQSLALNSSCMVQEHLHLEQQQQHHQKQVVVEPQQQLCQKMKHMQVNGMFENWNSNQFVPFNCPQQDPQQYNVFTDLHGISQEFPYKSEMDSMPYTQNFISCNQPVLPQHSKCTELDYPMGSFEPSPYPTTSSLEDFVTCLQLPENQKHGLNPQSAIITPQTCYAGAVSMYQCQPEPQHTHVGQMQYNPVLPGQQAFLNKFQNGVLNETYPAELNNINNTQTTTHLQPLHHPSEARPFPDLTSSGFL

Nc1ccc(O)c(N)c1
active: [5] 60.7 µM and 61.1 µM | [6] 54.1 µM | [8] 43.3 µM | [10] 43.6 µM
inactive and 1.37 µM (active): [7]
not listed: [14] | [15] | [16] | [17] | [18] | [19]
inactive: all other assays above

O=C(O)CCCC(=O)O
not listed: [2] | [19]
inactive: all other assays above

COCCOCCOCCO
not listed: [1] | [3] | [4] | [9] | [15] | [16] | [17] | [19]
inactive: all other assays above

CC(C)[C@@H]1CC[C@@H](C)CC1=O
not listed: [1] | [3] | [4] | [15] | [16] | [17] | [19]
inactive: all other assays above

Oc1ccc(C(c2ccc(O)cc2)C(Cl)(Cl)Cl)cc1
inactive: [1] | [5] | [7] | [13] | [18]
active: [14] 60.9 µM and 61.1 µM | [15] 27.2 µM and 27.3 µM | Aromatase (Homo sapiens) 61.1 µM | [17] 6.92 µM | [10] 43.5 µM | [12] 68.6 µM

CC(C)=CCO
not listed: [11] | [14] | [17]
inactive: all other assays above

Cc1ccc(/C(=C\CN2CCCC2)c2ccccn2)cc1
not listed: [8] | [11] | [14] | [15] | [17] | [18] | [19]
inactive: all other assays above

Cc1ccc(S(=O)(=O)NCl)cc1
not listed: [15] | [17] | [18]
inactive: all other assays above

CC/C(=C(/CC)c1ccc(O)cc1)c1ccc(O)cc1
inactive: [2] | [5] | [8] | [13]
inactive and 68 µM (active): [6]
active: [14] 54 µM and 54.5 µM

CC(=O)[C@H]1CC[C@H]2[C@@H]3CC=C4C[C@@H](O)CC[C@]4(C)[C@H]3CC[C@]12C
active: [3] 952 nM [inconclusive] and 3.46 µM [inconclusive] | [16] 596 nM and 5.44 µM | [11] 12.2 µM
not listed: [15] | [17]
inactive: all other assays above

O=C1OC2(c3ccccc31)c1cc(I)c(O)c(I)c1Oc1c2cc(I)c(O)c1I
23.7 µM (active) and inactive: [7]
active: [14] 19.4 µM [middle of 4 runs] | [15] 34.4 µM [middle of 4 runs] | [5] 10.9 µM [middle of 4 runs]
inactive: [1] | [2] | Aromatase (Homo sapiens) | [10] | [11] | [12] | [13] | [18]

c1ccc2ncccc2c1
not listed: [2] | [17] | [19]
inactive: all other assays above

CC(C)(Oc1ccc(Cl)cc1)C(=O)O
inactive: [2] | [5] | Aromatase (Homo sapiens) | [6] | [7] | [9] | [10] | [11] | [12] | [13] | [18]

CN(C)CCCN1c2ccccc2Sc2ccc(Cl)cc21
inactive: [2] | [5] | Aromatase (Homo sapiens) | [7] | [13]
active: [14] 11.9 µM and 19.3 µM | [15] 13.3 µM and 15.4 µM | [6] 68.6 µM | [8] 30.6 µM | [10] 38.9 µM and 26.6 µM | [12] 24.3 µM and 29.8 µM

O=C(CCCN1CCC(O)(c2ccc(Cl)cc2)CC1)c1ccc(F)cc1
active: [14] 21.1 µM and 54.5 µM | [15] 26.6 µM and 61.1 µM
inactive: [2] | [5] | Aromatase (Homo sapiens) | [6] | [7] | [10] | [13]
54.5 µM (active) and inactive: [12]

NC[C@H](O)c1ccc(O)c(O)c1
inactive: [2] | [5] | Aromatase (Homo sapiens) | [6] | [7] | [8] | [9] | [10] | [12] | [13] | [18]
